KCNQ2 enhance: potentiators of rat KCNQ2 potassium channel; Potassium voltage-gated channel subfamily KQT member 2 (Rattus norvegicus), O88943; CHO-K1 KCNQ2, FluxOR thallium flux fluorescence; active compounds read high; B-score at 10 µM; hit rate 0.54% among 310,000;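 active = fluorescence ratio B-score at least 3 SD of library B-scores, with initial fluorescence B-score within 3 of them, cut at about 5.3 in these data; same plate scores as AID 2156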;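 also: B-score of peak minus minimum over baseline fluorescence ratio after K+ and Tl+ stimulus; positive B-score means potentiation of KCNQ2 with more thallium influx and brighter signal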
Target sequence (O88943 whole entry, looked up): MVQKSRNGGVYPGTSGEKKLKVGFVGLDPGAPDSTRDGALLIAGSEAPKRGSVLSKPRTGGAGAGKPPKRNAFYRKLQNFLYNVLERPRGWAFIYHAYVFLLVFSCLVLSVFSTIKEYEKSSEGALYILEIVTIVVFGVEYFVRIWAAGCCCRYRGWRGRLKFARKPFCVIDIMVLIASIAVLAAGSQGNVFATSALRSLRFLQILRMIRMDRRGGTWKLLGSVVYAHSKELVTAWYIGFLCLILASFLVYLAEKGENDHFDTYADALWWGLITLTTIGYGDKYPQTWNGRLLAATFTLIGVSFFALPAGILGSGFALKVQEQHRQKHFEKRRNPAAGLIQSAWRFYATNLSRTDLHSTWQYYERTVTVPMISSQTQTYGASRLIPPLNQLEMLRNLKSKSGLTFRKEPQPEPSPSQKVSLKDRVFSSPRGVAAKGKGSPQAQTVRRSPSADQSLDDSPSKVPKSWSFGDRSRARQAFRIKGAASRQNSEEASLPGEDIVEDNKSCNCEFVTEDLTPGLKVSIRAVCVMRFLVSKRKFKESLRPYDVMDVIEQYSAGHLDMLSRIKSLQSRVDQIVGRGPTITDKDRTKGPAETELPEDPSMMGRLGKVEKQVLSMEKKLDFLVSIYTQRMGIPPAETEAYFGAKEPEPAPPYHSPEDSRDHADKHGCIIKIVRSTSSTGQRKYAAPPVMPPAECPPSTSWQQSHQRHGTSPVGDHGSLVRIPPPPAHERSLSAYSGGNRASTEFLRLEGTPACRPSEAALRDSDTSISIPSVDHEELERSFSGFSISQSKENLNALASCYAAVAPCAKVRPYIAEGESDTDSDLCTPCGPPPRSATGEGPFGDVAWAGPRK
KCNQ2 block: rat KCNQ2 potassium channel inhibitors, primary screen, cell-based, CHO-K1, FluxOR thallium flux, B-score; Potassium voltage-gated channel subfamily KQT member 2 (Rattus norvegicus), O88943; 20 min; active compounds read low; B-score at 10 µM; hit rate 1.1% among 310,000; AID 2156, 2009;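 active = fluorescence ratio B-score at most minus 3 library SDs, with starting brightness B-score within 2 library SDs, cut at about -5.5 in these data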
The depositor's hits bear a star; i = inactive; nt = not tested or not shown. Rows were chosen to be rich in hits. Some 1.6% of all compounds tested hit in one or more screens of this group.

SMILES	KCNQ2 enhance	KCNQ2 block
CC(c1ccccn1)N(CCN(C)C)C(=S)Nc1cccc(F)c1 (stereo not given)	1.3	i
N#Cc1ccc(-c2nc3ccccc3c(=O)n2O)cc1	0.63	i
Cc1[nH]n(-c2ccccc2)c(=O)c1C(=O)c1ccccc1	nt	i
O=C(Nc1ccccc1N1CCCC1)c1cc(S(=O)(=O)N2CCOCC2)ccc1Cl	-5.9	-5.9*
COc1ccc(CNCc2cc3c(cc2[N+](=O)[O-])OCO3)cc1	1.4	i
Cc1sc(NC(=O)CCl)c(C(=O)c2ccccc2)c1C	0.96	i
COc1ccc(OCCOC(=O)CNS(=O)(=O)c2ccc(SC)c([N+](=O)[O-])c2)cc1	1.9	i
CCCCCCCCN1[C@@H](CC(=O)OC)c2cc(F)ccc2S1(=O)=O	-6	-6*
CC1(C)CC(=O)C(N=Nc2ccc(-c3ccccc3)cc2)=C(O)C1	nt	i
CO/N=C/C(=N\Nc1cc(OC)cc(OC)c1)C(=O)c1ccccc1	-5.8	-5.8*
COc1ccc(C(CCNCc2ccc(N(C)C)cc2)c2ccccc2OC)cc1 (stereo not given)	nt	i
Cc1c(Cl)ccc2c(C(=O)NCCN3CCCCC3)cc(-c3ccccn3)nc12	nt	i
CCOc1ccc(OCC)c(NC(=O)CN2CCN(c3cc(C)ccc3C)CC2)c1	-5.6	-5.6*
C/C(CC(=O)Nc1cc(C)ccn1)=N\NC(=O)C(=O)Nc1cccc(C)c1	5.4*	i
COc1ccc(CNc2nc3ccccc3n2CCN2CCCCC2)cc1	nt	i
CCN(c1cccc(C)c1)S(=O)(=O)c1ccc(-c2cc(C)no2)s1	nt	i
O=C(NCC(c1ccco1)N1CCc2ccccc21)c1cccc([N+](=O)[O-])c1 (stereo not given)	nt	i
O=C(NC(=S)NC(CO)c1ccccc1)c1ccc(F)cc1 (stereo not given)	nt	i
CC(NC(=O)Cc1ccc(NS(=O)(=O)c2cccc(C(F)(F)F)c2)cc1)c1ccccn1 (stereo not given)	1.6	i
COc1cc(OC)c2c(-c3ccccc3)cc(=O)oc2c1C(CCN1CCCC(C)C1)c1ccc(N(C)C)cc1 (stereo not given)	nt	i
COc1ccc(C(=O)CC(=O)c2ccccc2)cc1	0.38	i
COCCNC(=S)N1CCN(S(C)(=O)=O)CC1	nt	i
CC1CCN(C(=S)NC(=O)c2cccc([N+](=O)[O-])c2)CC1	2.8	i
O=C(NCC1CCCO1)c1nn2c(C(F)(F)F)cc(-c3ccc(Br)o3)nc2c1Br (stereo not given)	nt	i
O=C(NCCS(=O)(=O)NCCCc1ccccc1)c1ccccc1	1.6	i
SMILES	KCNQ2 enhance	KCNQ2 block
CCOc1ccc2[nH]c(=O)c(C(c3nnnn3Cc3ccco3)N3CCC(C)CC3)cc2c1 (stereo not given)	0.94	i
CC(C)Sc1nc(N2CCOCC2)c2c(c1C#N)CC(C)(C)SC2	-6.2	-6.2*
Cc1ccc(C(c2cc(Br)ccc2O)N2CCSCC2)cc1 (stereo not given)	-5.8	-5.8*
O=C(CSc1n[nH]c(=O)[nH]c1=O)N/N=C/c1ccccc1O	0.06	i
CCN(CC)S(=O)(=O)c1ccc(N2CCCCC2)c(C(=O)Nc2ccccc2N2CCOCC2)c1	-8	-8*
CCCCS(=O)CC(COc1ccc(Cl)cc1)OC(=O)c1ccccc1 (stereo not given)	-5.8	-5.8*
Cc1cc(OC2CCCCC2)nc(-c2ccccc2O)n1	-5.8	-5.8*
COc1ccccc1N1CCN(C(=O)c2cc(=O)c3c(C)cc(C)cc3o2)CC1	0.03	i
CC(C)NC(=O)COC(=O)C1CSC2(c3ccc(Br)cc3)CCC(=O)N12 (stereo not given)	nt	i
CC(=O)CCSc1ncnc2sc(-c3ccccc3)cc12	nt	i
Cc1ccc(S(=O)(=O)c2nc(S(C)(=O)=O)sc2N2CCC(C)CC2)cc1	nt	i
CC(C(=O)N1CCc2ccccc2C1)N1C(=O)c2ccccc2C1=O (stereo not given)	0.16	i
CC1CCN(C(=O)CSC2=NS(=O)(=O)c3cc(F)ccc3N2)CC1	0.85	i
O=C(NCc1cccnc1)c1ccc(-c2cc(Cl)ccc2Cl)o1	-6.8	-6.8*
CN(C)c1ccc(C(=O)Nc2ccc(O)c3c(=O)cc(-c4ccccc4Cl)oc23)cc1	-5.8	-5.8*
O=C(COc1ccc2ccccc2c1)NCC1CCCO1 (stereo not given)	1.1	i
